PubChem BioAssay (Tox21)
“And” between values parts separate entries of the source, which are not always exact repeats. Equal values may be shown once. Inconclusive results are not listed. Some structures have more than one record in an assay (separate samples or runs), and their calls can disagree. The source made the active and inactive calls. The call rests on the fitted dose curve; in most records, active means well fitted inhibition curve with a large enough effect in the repeat runs; inconclusive means weak or mixed curves; inactive means no such curve, though single readings can be large or run the other way.

target: Cytochrome P450 2D6 (Homo sapiens) (UniProt P10635); experiment: Cytochrome P450 Family 2 Subfamily D Member 6 (CYP2D6) small molecule antagonists: luciferase reporter qHTS assay (AID 1671196); settings: P450-Glo CYP2D6 enzyme assay, luciferin luminescence, 1 h; series mostly up to 115 µM; further: nearly all actives have a fitted effect of over 50% in size
How it was run: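 Read-out is luminescence from luciferin formed by CYP2D6 turnover of a proluciferin substrate, recorded as relative luminescence units. Reactions ran 1 h at room temperature after NADPH regeneration solution was added.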
Potency means the concentration at half of the fitted maximal effect.

Sequence of Cytochrome P450 2D6 (Homo sapiens) (P10635 whole entry, looked up): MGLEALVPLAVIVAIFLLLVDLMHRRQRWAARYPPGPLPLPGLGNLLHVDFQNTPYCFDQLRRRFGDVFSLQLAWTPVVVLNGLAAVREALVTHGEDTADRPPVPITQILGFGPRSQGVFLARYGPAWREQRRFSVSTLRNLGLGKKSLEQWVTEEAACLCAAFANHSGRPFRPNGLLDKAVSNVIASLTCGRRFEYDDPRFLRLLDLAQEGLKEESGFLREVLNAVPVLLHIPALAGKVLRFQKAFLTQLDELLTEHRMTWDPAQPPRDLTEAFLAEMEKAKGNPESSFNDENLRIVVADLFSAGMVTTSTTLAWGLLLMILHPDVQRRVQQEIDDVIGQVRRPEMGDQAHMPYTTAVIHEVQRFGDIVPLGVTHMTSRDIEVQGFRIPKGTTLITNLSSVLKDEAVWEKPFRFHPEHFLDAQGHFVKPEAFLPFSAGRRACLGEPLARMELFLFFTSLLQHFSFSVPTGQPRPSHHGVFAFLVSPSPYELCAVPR

SMILES | Potency
CC(C)COC(=O)c1ccccc1C(=O)OCC(C)C | inactive
CN(C)c1ccccc1 | inactive
CCOP(=S)(OCC)OP(=S)(OCC)OCC | inactive
CCOP(=O)(OCC)OCC | inactive
[CH3][Sn]([Cl])([Cl])[Cl] | 32.4 µM (active) and inactive
ClCc1ccccn1 | 39.2 µM (active)
CCCCCCCC[N+](C)(CCCCCCCC)CCCCCCCC | 28.2 nM (active) and 56.5 nM (active) and 564 nM (active)
CC1(C)C(C(=O)OC(C#N)c2cccc(Oc3ccccc3)c2)C1(C)C (stereo not drawn) | inactive
CCOP(=S)(OCC)SCSC(C)(C)C | inactive

target: Cytochrome P450 2C19 (Homo sapiens) (UniProt P33261); experiment: Cytochrome P450 Family 2 Subfamily C Member 19 (CYP2C19) small molecule antagonists: luciferase reporter qHTS assay (AID 1671197); settings: P450-Glo CYP2C19 enzyme, luciferin luminescence, 1 h; series mostly up to 115 µM; further: nearly all actives have a fitted effect of over 65% in size
How it was run: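 Enzyme-substrate mix with proluciferin substrate (P450-Glo CYP2C19 system) preincubated with compounds 10 min at room temperature; NADPH regeneration solution added, 37C for 1 h; detection reagent stops reaction, luminescence read after 20 min. Ketoconazole positive control.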

Sequence of Cytochrome P450 2C19 (Homo sapiens) (P33261 whole entry, looked up): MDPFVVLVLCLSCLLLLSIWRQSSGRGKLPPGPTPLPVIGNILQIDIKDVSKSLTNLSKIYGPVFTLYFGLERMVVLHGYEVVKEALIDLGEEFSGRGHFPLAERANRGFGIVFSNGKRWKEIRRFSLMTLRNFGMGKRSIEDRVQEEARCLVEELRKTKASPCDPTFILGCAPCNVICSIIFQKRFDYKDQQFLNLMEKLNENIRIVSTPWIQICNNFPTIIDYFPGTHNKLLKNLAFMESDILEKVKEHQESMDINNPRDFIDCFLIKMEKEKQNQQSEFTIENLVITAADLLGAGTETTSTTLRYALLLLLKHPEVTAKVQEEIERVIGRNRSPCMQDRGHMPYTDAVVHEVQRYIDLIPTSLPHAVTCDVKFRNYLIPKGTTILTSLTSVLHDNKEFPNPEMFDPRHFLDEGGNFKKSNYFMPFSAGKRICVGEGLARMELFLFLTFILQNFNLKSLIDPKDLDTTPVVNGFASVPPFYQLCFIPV

SMILES | Potency
CNC(=O)CSP(=S)(OC)OC | 10.3 µM (active) and 20 µM (active)
CCCCOCCOC(C)=O | 77.6 µM (active) and inactive
CC(C)(C#N)N=NC(C)(C)C#N | inactive
O=C(O)c1nn(Cc2ccc(Cl)cc2Cl)c2ccccc12 | inactive
CC1CC(=O)O1 (stereo not drawn) | inactive
C=CC(Cl)CCl (stereo not drawn) | 40.7 µM (active) and inactive
C=CC(=O)OCC(CC)(COC(=O)C=C)COC(=O)C=C | 16.3 µM (active) and 15.9 µM (active)
CCCCC(C#N)(Cn1cncn1)c1ccc(Cl)cc1 (stereo not drawn) | 794 nM (active) and 633 nM (active)
Oc1ccc(Cl)cc1Cl | 70.5 µM (active) and inactive
CC(C)(O)C#N | 75.3 µM (active) and 39.9 µM (active)
O=NN1CCOCC1 | inactive
CCOC(=O)c1ccccc1N | inactive
COc1ccc(O)c(C(C)(C)C)c1 | 7.99 µM (active) and 5.64 µM (active)
CCNc1nc(Cl)nc(NC(C)(C)C#N)n1 | inactive
Brc1ccc(Br)cc1 | inactive
CCC/C=N/O | inactive
CCCCOC(=O)COC(=O)c1ccccc1C(=O)OCCCC | 7.93 µM (active) and 11.2 µM (active)
Nc1ncn[nH]1 | inactive
CC(C)(c1ccccc1)c1ccc(O)c(C(C)(C)c2ccccc2)c1 | 5.59 µM (active) and 3.56 µM (active)

SMILES | Potency
c1ccc(C2CO2)cc1 (stereo not drawn) | inactive and 35.6 µM (active)
Clc1ccc(C(Cl)(Cl)Cl)cc1 | inactive and 28.3 µM (active)
COc1ccc(C=O)cc1OC | 9.04 µM (active) and 71 µM (active)
CCOS(=O)(=O)OCC | 79.8 µM (active) and inactive
ClCC(Cl)CCl | inactive
O=NN(c1ccccc1)c1ccccc1 | 39 µM (active) and 35.6 µM (active)
CCC[CH2][Sn]([Cl])([CH2]CCC)[CH2]CCC | 2.01 µM (active) and 2.24 µM (active)
Clc1cccc(C(Cl)(Cl)Cl)n1 | inactive
COP(=O)(NC(C)=O)SC (stereo not drawn) | 71.1 µM (active) and inactive
CSc1nc(NC(C)C)nc(NC(C)C)n1 | 39.8 µM (active) and 71 µM (active)
CC(C)COC(=O)c1ccccc1C(=O)OCC(C)C | 10 µM (active) and 11.2 µM (active)
CN(C)c1ccccc1 | 29 µM (active) and 41.6 µM (active)
CCOP(=S)(OCC)OP(=S)(OCC)OCC | 8.18 µM (active) and 17.8 µM (active)
CCOP(=O)(OCC)OCC | 49.4 µM (active) and inactive
[CH3][Sn]([Cl])([Cl])[Cl] | inactive
ClCc1ccccn1 | 78.1 µM (active) and inactive
CCCCCCCC[N+](C)(CCCCCCCC)CCCCCCCC | 5.63 µM (active) and 3.56 µM (active) and 31.7 µM (active)
CC1(C)C(C(=O)OC(C#N)c2cccc(Oc3ccccc3)c2)C1(C)C (stereo not drawn) | 9 µM (active) and 22.4 µM (active)
CCOP(=S)(OCC)SCSC(C)(C)C | 9.01 µM (active) and 3.17 µM (active)

target: Cytochrome P450 2C9 (Homo sapiens) (UniProt P11712); experiment: Cytochrome P450 Family 2 Subfamily C Member 9 (CYP2C9) small molecule antagonists: luciferase reporter qHTS assay (AID 1671198); settings: P450-Glo CYP2C9 enzyme assay, luciferin luminescence; series mostly up to 115 µM; further: nearly all actives have a fitted effect of over 50% in size
How it was run: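 CYP2C9 activity was measured with a P450-Glo proluciferin substrate. Enzyme–substrate mix was held with compound for 10 min at room temperature, then NADPH regeneration solution was added for 1 h at 37C. Luciferin product was read as luminescence.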

Sequence of Cytochrome P450 2C9 (Homo sapiens) (P11712 whole entry, looked up): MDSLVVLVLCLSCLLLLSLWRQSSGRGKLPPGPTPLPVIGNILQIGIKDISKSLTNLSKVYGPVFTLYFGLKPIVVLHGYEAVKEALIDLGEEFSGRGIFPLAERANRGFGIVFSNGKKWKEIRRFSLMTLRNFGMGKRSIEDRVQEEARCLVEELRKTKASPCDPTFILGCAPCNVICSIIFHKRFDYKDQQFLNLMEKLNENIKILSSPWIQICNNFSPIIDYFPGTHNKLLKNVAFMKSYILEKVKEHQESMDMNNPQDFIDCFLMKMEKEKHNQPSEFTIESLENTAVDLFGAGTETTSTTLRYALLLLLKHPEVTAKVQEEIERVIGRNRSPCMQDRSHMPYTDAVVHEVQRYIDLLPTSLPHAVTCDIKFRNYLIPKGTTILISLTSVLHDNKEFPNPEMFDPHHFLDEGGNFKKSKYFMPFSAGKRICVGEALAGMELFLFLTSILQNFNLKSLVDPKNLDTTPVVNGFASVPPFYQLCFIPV

SMILES | Potency
CNC(=O)CSP(=S)(OC)OC | 36.6 µM (active) and 20 µM (active)
CCCCOCCOC(C)=O | inactive
CC(C)(C#N)N=NC(C)(C)C#N | inactive
O=C(O)c1nn(Cc2ccc(Cl)cc2Cl)c2ccccc12 | 70.5 µM (active) and inactive
CC1CC(=O)O1 (stereo not drawn) | inactive
C=CC(=O)OCC(CC)(COC(=O)C=C)COC(=O)C=C | 13 µM (active) and 28.3 µM (active)
CCCCC(C#N)(Cn1cncn1)c1ccc(Cl)cc1 (stereo not drawn) | 28.2 µM (active) and 25.2 µM (active)
Oc1ccc(Cl)cc1Cl | inactive
CC(C)(O)C#N | 42.4 µM (active)
O=NN1CCOCC1 | inactive
CCOC(=O)c1ccccc1N | inactive
COc1ccc(O)c(C(C)(C)C)c1 | 25.3 µM (active) and 31.7 µM (active)
CCNc1nc(Cl)nc(NC(C)(C)C#N)n1 | inactive
Brc1ccc(Br)cc1 | inactive
CCC/C=N/O | inactive
CCCCOC(=O)COC(=O)c1ccccc1C(=O)OCCCC | 6.3 µM (active) and 7.1 µM (active)
Nc1ncn[nH]1 | inactive
CC(C)(c1ccccc1)c1ccc(O)c(C(C)(C)c2ccccc2)c1 | 3.96 µM (active) and 2.83 µM (active)

SMILES | Potency
c1ccc(C2CO2)cc1 (stereo not drawn) | inactive and 71 µM (active)
Clc1ccc(C(Cl)(Cl)Cl)cc1 | inactive
COc1ccc(C=O)cc1OC | inactive
CCOS(=O)(=O)OCC | 71.1 µM (active) and inactive
ClCC(Cl)CCl | inactive
O=NN(c1ccccc1)c1ccccc1 | 34.8 µM (active) and 63.3 µM (active)
CCC[CH2][Sn]([Cl])([CH2]CCC)[CH2]CCC | 14.2 µM (active) and 15.9 µM (active)
Clc1cccc(C(Cl)(Cl)Cl)n1 | inactive
COP(=O)(NC(C)=O)SC (stereo not drawn) | inactive
CC(C)COC(=O)c1ccccc1C(=O)OCC(C)C | 28.3 µM (active) and 11.2 µM (active)
CN(C)c1ccccc1 | inactive
CCOP(=S)(OCC)OP(=S)(OCC)OCC | 32.6 µM (active) and 35.6 µM (active)
CCOP(=O)(OCC)OCC | 35 µM (active) and inactive
[CH3][Sn]([Cl])([Cl])[Cl] | inactive
ClCc1ccccn1 | inactive
CCCCCCCC[N+](C)(CCCCCCCC)CCCCCCCC | 28.2 µM (active) and 2.83 µM (active) and 35.6 µM (active)
CC1(C)C(C(=O)OC(C#N)c2cccc(Oc3ccccc3)c2)C1(C)C (stereo not drawn) | 11.3 µM (active) and 7.96 µM (active)
CCOP(=S)(OCC)SCSC(C)(C)C | 32 µM (active) and 14.2 µM (active)
